# Out of some 52,000 compounds screened, about 1,700 (3.3%) were called active. The entries come from a sample that favours actives as a whole. A number with no mark means an inactive call. No stated cut-off is given here; in the data, active means survival mostly below about 52% (no sharp cut-off); inactive means mostly above about 56%.
# System: Wild type
# Experiment: growth inhibition of S. aureus wild type versus tarO mutant, primary screen, teichoic acid synthesis inhibitors, RN4220, OD600 (AID 463173)
# Conditions: S. aureus RN4220 wild type/DeltatarO growth, OD600, 18 h, active compounds read low, screened at 18.75 µg/mL (by protocol)
row,Structure (SMILES),survival
1,O=C(C1CCN(S(=O)(=O)c2ccccc2)CC1)N1CCCCC1,96%
2,Cc1ccc2nc(-c3ccccn3)c(Nc3ccc(F)cc3)n2c1,16% (active)
3,COc1ccc2c(C)cc(SCC(=O)Nc3nsc(-c4ccccc4C)n3)nc2c1,1% (active)
4,CCCn1c2ccccc2c2cnn(CC(=O)NCCc3ccc(OCC)cc3)c(=O)c21,-6% (active)
5,CCC(C)Cn1c(COc2ccc(OC)cc2)nc2ccccc21 (stereo unspecified),-1% (active)
6,Cc1c(C(=O)NCc2ccc(N(C)C)cc2)oc2c1-c1nn(Cc3cccc(Cl)c3)cc1CC2,91%
7,Cc1ccc(C(=O)Nc2ccccc2C(=O)OCc2cc(=O)n3nc(C4CC4)sc3n2)cc1,87%
8,COc1ccc(-n2ccnc(NCc3cccs3)c2=O)cc1,-3% (active)
9,COc1ccc(OC(=O)c2cc(-c3ccc4c(c3)OCCO4)on2)cc1,109%
10,Cc1ccc(CCNC(=O)CCSCc2ccccc2Cl)cc1,-3% (active)
11,Cc1ccc(-c2nnc(Nc3ccc(F)cc3)c3ccccc23)cc1S(=O)(=O)NC(C)C,81%
12,CCn1cc(C(=O)NCCCN(CC(C)C)CC(C)C)c(=O)c2cc(S(=O)(=O)N3CCc4ccccc4C3)ccc21,80%
13,COc1ccc(Cn2c(CO)cnc2SCC(=O)NCc2ccco2)cc1,-6% (active)
14,CCOc1ccc(-c2nnc(SCC(=O)Nc3cccc(OC)c3)nc2-c2ccc(OCC)cc2)cc1,-3% (active)
15,Cc1ccc(Cn2cc(S(=O)(=O)c3ccccc3)c(=O)c3cc(F)c(N4CCOCC4)cc32)cc1,58%
16,Cn1cc(S(=O)(=O)c2cccc(Cl)c2)c(=O)c2cc(F)c(N3CCN(c4ccccc4)CC3)cc21,1% (active)
17,CC(C)NC(=O)CCSc1nc(-c2ccc3c(c2)OCO3)cc(C(F)(F)F)n1,77%
18,O=C(NCCc1ccccc1Cl)c1cc2ccccn2n1,140%
19,CCS(=O)(=O)N1CCN(Cc2ccccc2)CC1,119%
20,Cc1ccc(Cn2c(=O)n(Cc3ccccc3)c(=O)c3c(C)c(C)sc32)cc1,83%
21,CCCC(=O)Nc1nnc(SCc2cc(=O)c3cc(C)ccc3[nH]2)s1,70%
22,Cc1ccc(Cc2c(C)nc3nc(SCC(=O)NCCC(C)C)nn3c2C)cc1,64%
23,COc1ccccc1NC(=O)C1=C(C)Nc2ncnn2C1c1cccn1C (stereo unspecified),0% (active)
24,O=C(CSc1nc2c([nH]c3ccccc32)c(=O)n1-c1ccc(F)cc1)NCc1ccc(F)cc1,73%

row,Structure (SMILES),survival
1,CCOC(=O)c1c(NC(=O)c2ccc(C)c(C)c2)sc2c1CCCCC2,0% (active)
2,COc1ccccc1NC(=O)CSc1nc(-c2ccccc2F)nc2cc(=O)[nH]n12,73%
3,O=C(CSc1nc(-c2ccccc2F)nc2cc(=O)[nH]n12)Nc1cccc(C(F)(F)F)c1,69%
4,CCOc1ccc(NC(=O)c2oc3ccccc3c2NC(=O)C(C)Oc2ccccc2)cc1 (stereo unspecified),94%
5,CCOC(=O)N1CCc2c(sc(NCc3cccc(F)c3)c2C(=O)Nc2ccc(OC)cc2OC)C1,68%
6,CCOc1ccccc1N(C)C(=O)Cn1cnc2onc(-c3ccc(F)cc3)c2c1=O,90%
7,O=C(CSCc1ccccc1Cl)NCc1ccc(Cl)c(Cl)c1,148%
8,COC(=O)c1ccc(NC(=O)C(=O)NCC(c2cccnc2)N2CCc3ccccc32)cc1 (stereo unspecified),47%
9,CCOC(=O)c1scc(-c2ccc(C)cc2)c1S(=O)(=O)Nc1cc(OC)ccc1OC,76%
10,Cc1ccc(C)c(N2CCN(CCCNC(=O)c3ccc4nc(N5CCCCC5)sc4c3)CC2)c1,76%
11,COc1cccc(-c2cc(C(=O)N3CCN(c4ccccc4OC)CC3)no2)c1,-9% (active)
12,Cc1ccc(NS(=O)(=O)c2cc3[nH]c(=O)c(=O)[nH]c3cc2C)cc1N(C)C,81%
13,O=C(Cn1ccc2cc(S(=O)(=O)N3CCCCC3)ccc21)NCc1cccc(Cl)c1,128%
14,CCOCN(C(=O)Cn1c(CC(C)C)nc2ccccc21)c1c(C)cccc1CC,5% (active)
15,CC(=O)N1CCc2cc(S(=O)(=O)NC(CC(C)C)C(=O)NCCc3cccc(C)c3)ccc21 (stereo unspecified),76%
16,CCOC(=O)c1ccc(NC(=O)CC2C(=O)N(c3ccc(F)cc3)C(=O)N2Cc2ccc(C)cc2)cc1 (stereo unspecified),61%
17,CCOC(=O)c1scc(-c2ccc(C)cc2)c1S(=O)(=O)Nc1cc(Cl)ccc1OC,-6% (active)
18,CC(C)c1ccc(NC(=O)CN2C(=O)C3(SCC(=O)N3c3ccc(F)cc3)c3ccccc32)cc1 (stereo unspecified),58%
19,COc1cc(O)ccc1-c1nc2cc(C)ccn2c1Nc1ccccc1C,73%
20,COc1ccccc1N1CCN(C(=O)c2cc(S(=O)(=O)N3CCC(C)CC3)cn2C)CC1,0% (active)
21,CC(=O)N1N=C(c2ccccc2)CC1c1ccccc1 (stereo unspecified),104%
22,Cc1noc(C)c1S(=O)(=O)N(CC(=O)NCc1ccccc1Cl)c1ccc(C(C)C)cc1,82%
23,CCOC(=O)C1(C)C=C(Nc2cccc(C)c2)C(=O)N1c1ccccc1 (stereo unspecified),51%
24,COc1ccc(C)cc1NC(=O)N(C(C)C)C1CCN(C(C)=O)CC1,85%

row,Structure (SMILES),survival
1,CCCn1c2ccccc2c2cnn(CC(=O)NCCc3ccc(S(N)(=O)=O)cc3)c(=O)c21,134%
2,Cc1ccc(S(=O)(=O)Nc2cccc(-c3ccc(N4CCC(C)CC4)nn3)c2)s1,-3% (active)
3,CC(=O)c1ccc(N2CCN(c3ccc(NC(=O)c4ccc(F)cc4)cc3C(=O)O)CC2)cc1,14% (active)
4,CC(=O)c1ccc(NC(=O)Cn2ncc3c(C)n(Cc4ccc(F)cc4)c(C)c3c2=O)cc1,74%
5,Cn1c(-c2ccccc2)nc2cc(N)ccc21,105%
6,Cc1ccc(-c2nc(CCNC(=O)C(=O)Nc3c(C)cccc3C)cs2)cc1,0% (active)
7,CCCc1nn2c(=O)cc(COC(=O)c3ccc(NC(=O)COc4ccccc4)cc3)nc2s1,83%
8,CCCCNc1nc2c(c(=O)n(Cc3ccc(Cl)cc3)c(=O)n2C)n1C,70%
9,Cc1ccc2oc(=O)n(CCNC(=O)Nc3ccc(C)c(F)c3)c2c1,108%
10,COc1ccc(NC(=O)C2CCN(C(=O)c3sc4nc[nH]c(=O)c4c3C)CC2)cc1Cl,85%
11,OC(c1ccccc1)c1nc2ccccc2n1Cc1c(F)cccc1Cl (stereo unspecified),82%
12,COc1cccc(C(=O)Nc2cc3c(cc2C(=O)c2ccc(C)cc2)OCCO3)c1,71%
13,Cc1ccccc1OCC(=O)OC1CCCN(C)C1 (stereo unspecified),90%
14,Cc1nc(C)c(-c2csc(NCc3ccccc3)n2)s1,123%
15,CC1CCN(c2nc3ccc(C(=O)N4CCN(c5ccccc5)CC4)cc3s2)CC1,64%
16,CCc1ccccc1NC(=O)c1cc(S(=O)(=O)N2CCC(C)CC2)cn1C,22%
17,Cc1ccc(Nc2c(-c3ccsc3)nc3cccc(C)n23)cc1,19%
18,COC(=O)c1ccc(Nc2nc(-c3ccccc3Cl)nc3ccccc23)cc1,36%
19,CC(Sc1nc(-c2ccccc2)c(C#N)c(=O)[nH]1)C(=O)Nc1ccc(F)cc1 (stereo unspecified),91%
20,COc1ccc(CC2C(=O)Nc3ccc(Br)cc32)cc1OC (stereo unspecified),75%
21,Cc1cc(Nc2ccccc2F)n2nc(-c3ccccc3)nc2n1,84%
22,COc1nc(-c2ccc(C)cc2)ccc1-c1noc(-c2ccc(C(C)(C)C)cc2)n1,32%
23,CCCCOc1ccc(C(=O)N(Cc2nc(-c3ccc(Cl)cc3)no2)C(C)C)cc1,85%
24,CCCCN(CCCC)C(=O)c1cc2c(=O)n3ccccc3nc2s1,61%

row,Structure (SMILES),survival
1,CC(C)n1c(N2CCN(Cc3ccc(Cl)cc3)CC2)nc2ccccc21,128%
2,Cc1ccc(S(=O)(=O)c2nc(-c3ccccc3Cl)oc2N2CCCCCC2)cc1,20%
3,CCOC(=O)c1c(NC(=O)c2cc(Cl)ccc2Cl)sc2c1CCCC2,76%
4,Cc1ccc(-n2ncc3c(N(CC(C)C)CC(C)C)ncnc32)c(C)c1,71%
5,Cc1cc2c(cc1C)-n1c(-c3ccccc3)c3c(=O)n(C)c(=O)n(C)c3c1C(c1ccco1)N2 (stereo unspecified),88%
6,COc1ccc(OC)c(S(=O)(=O)N2CC=C(c3c(C)n(CC(=O)N4CCCC4)c4ccccc34)CC2)c1,83%
7,Cc1cc(C)cc(NS(=O)(=O)c2ccc3[nH]cc(C(=O)NCc4ccccc4Cl)c(=O)c3c2)c1,111%
8,Cc1cccc(N(C)C(=O)Cn2cnc3nc4c(cc3c2=O)CCCC4)c1,-1% (active)
9,COc1ccc(CCC(=O)NCc2nc3cccnc3n2Cc2ccc(F)cc2)cc1,123%
10,CC1CCN(C(=O)c2cc(-c3cccc(Cl)c3)on2)CC1,-15% (active)
11,CCc1nn(CC(=O)NCCc2ccc(OC)c(OC)c2)c(=O)c2cc3occc3n12,147%
12,Cc1cccc(-n2c(Cc3ccccc3)nnc2SCc2nc(-c3cccs3)no2)c1,63%
13,Cc1cc(C)cc(NC(=O)CN2C(=O)c3ccccc3Sc3ccc(C(=O)N4CCOCC4)cc32)c1,69%
14,Cc1ccc(NC(=O)CCc2nnc3n(C)c(=O)c4sccc4n23)cc1C,72%
15,CC(=O)Nc1ccc(/C=C/c2nc(-c3ccccc3O)n(-c3ccccc3)n2)cc1,86%
16,COc1cc(-c2nnn(CC(=O)Nc3ccc(OC(F)(F)F)cc3)n2)cc(OC)c1OC,92%
17,CCOC(=O)c1cccc(NC(=O)N2CCC(CN3CCc4ccccc4C3)CC2)c1,71%
18,COCCNC(=O)C1=CC(c2ccc3c(c2)OCO3)=NS(=O)(=O)N1C,103%
19,O=C(CSc1nnc(-c2ccc(F)cc2)o1)N1CCCc2ccccc21,66%
20,Cc1ccc(NS(=O)(=O)c2ccc(-c3cc(C)no3)cc2)c(C)c1,101%
21,O=C(Oc1ccccc1Cl)c1cc(-c2ccc3c(c2)OCCO3)on1,-7% (active)
22,CNC(=O)c1c[nH]c2ccc(S(=O)(=O)Nc3cccc(Cl)c3C)cc2c1=O,82%
23,Cc1ccc2cc(C#N)c(SCC(=O)NCc3ccco3)nc2c1,103%
24,CCN(CC)C(=O)Cn1c(=O)sc2ccccc21,105%

# — PubChem BioAssay AID463173 (ICCB-Longwood Screening Facility, Harvard Medical School, 2010)
